# Sampled rows, rich in hits. Any-hit rate of the full collection: about 18%.
# PLK1 PBD block = inhibitors of human PLK1 polo-box domain binding. Plk1 PBD binding of FITC phosphopeptide, fluorescence polarization. Potency, µM, for the others: max response, negative = inhibition, most hits filed as inhibitors. hit rate 2.8% among 360,000; note: series mostly up to about 57 µM; nearly all actives have a fitted effect of over 65% in size
# VDR inh = vitamin D3 receptor (human) inhibition; P11473; hit rate 0.93% among 400,000; Potency, µM, for the others: max response, negative = inhibition, actives largely listed as inhibitors; VDR-SRC2-3 peptide fluorescence polarization, 2 h; AID 504847
#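 Fluorescence polarization assay measuring small-molecule disruption of VDR binding to the coregulator peptide SRC2-3. Compounds were pin-transferred (23 nl) into the reagent mix and incubated 2 h at room temperature before reading.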
# TDP1 cell noCPT = qHTS for Inhibitors of human tyrosyl-DNA phosphodiesterase 1 (TDP1): qHTS in cells in absence of CPT; DT40 Tdp1-/- hTDP1 cells, no CPT, ATP luminescence, 48 h; Potency, µM (titrated, usually from 46.2 µM), without a hit: top-dose activity change, negative = growth inhibition, usual class: inhibitors; hit rate 15% among 420,000; AID 686978, 2013; note: nearly all actives have a fitted effect of over 55% in size
#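 Luminescent ATP content (CellTiter-Glo) served as the growth readout. Knockout chicken DT40 cells expressing human TDP1 were exposed to compounds without camptothecin for a minimum 48 hr at 37 °C.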
# DT40 TDP1 CPT = growth inhibition of DT40 Tdp1-/-;hTDP1 cells with camptothecin (screen for TDP1 inhibitors); hit rate 12% among 420,000; chicken DT40 Tdp1-/-;hTDP1 cells + 20 nM CPT, ATP luminescence, 48 h; Potency, µM (series often up to 46.2 µM), without a hit: top-dose activity change, negative = growth inhibition, hits mostly inhibitors; note: nearly all actives have a fitted effect of over 55% in size
#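 Chicken DT40 Tdp1-/- cells complemented with human TDP1, 400 cells/well, exposed to compounds plus 20 nM camptothecin for at least 48 h at 37 C; viability read as ATP content by CellTiter-Glo luminescence.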
# GCN5L2 inh = GCN5L2 (KAT2A) acetyltransferase inhibition; Q92830; GCN5L2 HAT assay, ThioGlo1 CoA-SH fluorescence; Potency, µM (series often up to 58.9 µM), for inactives: at the highest dose activity change, negative = inhibition, hits mostly inhibitors; hit rate 0.21% among 390,000; AID 504327
# Target sequence (Q92830 whole entry, looked up): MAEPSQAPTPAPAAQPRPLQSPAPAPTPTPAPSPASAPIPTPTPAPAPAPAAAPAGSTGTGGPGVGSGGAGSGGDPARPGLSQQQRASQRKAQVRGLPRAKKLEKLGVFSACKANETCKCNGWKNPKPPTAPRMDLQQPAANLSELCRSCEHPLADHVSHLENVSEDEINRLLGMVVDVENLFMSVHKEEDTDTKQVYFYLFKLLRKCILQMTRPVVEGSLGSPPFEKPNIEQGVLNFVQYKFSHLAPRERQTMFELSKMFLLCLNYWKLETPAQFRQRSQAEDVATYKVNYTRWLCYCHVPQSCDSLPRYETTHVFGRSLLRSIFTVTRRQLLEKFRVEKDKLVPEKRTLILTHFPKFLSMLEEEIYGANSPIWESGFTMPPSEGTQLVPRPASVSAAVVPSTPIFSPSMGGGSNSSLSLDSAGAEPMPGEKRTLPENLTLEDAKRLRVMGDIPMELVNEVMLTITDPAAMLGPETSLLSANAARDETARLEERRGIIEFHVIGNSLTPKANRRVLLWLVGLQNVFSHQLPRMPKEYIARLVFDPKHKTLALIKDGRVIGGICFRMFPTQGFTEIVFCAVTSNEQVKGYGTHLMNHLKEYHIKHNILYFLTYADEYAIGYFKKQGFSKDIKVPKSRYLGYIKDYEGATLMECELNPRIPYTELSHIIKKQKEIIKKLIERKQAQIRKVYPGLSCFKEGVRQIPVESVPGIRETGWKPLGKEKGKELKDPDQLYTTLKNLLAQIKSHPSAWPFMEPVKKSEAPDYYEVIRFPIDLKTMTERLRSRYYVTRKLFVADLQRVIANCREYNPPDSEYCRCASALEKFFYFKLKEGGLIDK
#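 qHTS, 1536-well. 20nM enzyme, pH 7.5 HEPES/EDTA/Tween-20 buffer; 15 min compound preinc., RT. Start: 75uM H3(1-25), 70uM AcCoA, 50uM ThioGlo1. Read Ex340/Em540 at t=0 (autofluorescence flag) and t=20 min.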
# TDP1 block = inhibitors of human tyrosyl-DNA phosphodiesterase TDP1 | Q9NUW8 | recombinant TDP1, AlphaScreen DNA substrate cleavage | Potency, µM (highest dose often 130 µM), for inactives: top-dose activity change, negative = inhibition, actives largely listed as inhibitors | hit rate 0.28% among 350,000; note: nearly all actives have a fitted effect of over 40% in size
#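 Recombinant human Tdp1 (E. coli-expressed, 1 nM final) preincubated with compounds 15 min at room temperature, then 5'-biotin/3'-phosphotyrosine-FITC DNA substrate (15 nM final) added for 5 min. AlphaScreen beads (10 ug/ml final) added 10 min; cleavage lowers signal.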
# Active calls of the source: *; ? = inconclusive; . = no result given; ! = not confirmed by another sample; [ ] = remark or other dose. Calls come from the whole dose curve; as a rule, active = well fitted curve in the direction sought with a large enough effect; inconclusive = small, poorly fitted or top-dose-only effect, or another doubt; inactive = no such curve, though single readings can be large; an effect the other way counts as inactive or inconclusive. % is set by controls: 0 for no effect and ±100 for the full control effect; potency is the fitted concentration of half-maximal effect.
SMILES,PLK1 PBD block,VDR inh,TDP1 cell noCPT,DT40 TDP1 CPT,GCN5L2 inh,TDP1 block
COCCNC(=O)C1(C)CCCN(C(=O)c2cc(OC)c(OC)c(OC)c2)C1 (stereo unspecified),-5%,.,17%,-3%,.,.
CN(CCCNC(=O)c1cc2c(=O)n(C)c3ccccc3c2s1)Cc1ccccc1,.,-4%,15µM*,4.6µM*,-10%,0%
COc1ccc(CCn2c3c(c(=O)[nH]c2=S)CN(CC(C)C)CN3)cc1OC,.,0%,?,?,.,1%
CCOc1ccc(NC(=O)CN2CCSc3ccc(S(=O)(=O)N4CCCC4)cc32)cc1,.,7%,.,.,2%,8%
COc1ccc(S(=O)(=O)N2CCSC2c2ccc(N)cc2)cc1 (stereo unspecified),-2%,15%,-19%,-24%,-5%,0%
O=C(/C=C/c1ccc(S(=O)(=O)N2CCOCC2)cc1)NCCCn1ccnc1,4%,-24%,4%,-3%,-2%,5%
COC(=O)c1cn([C@@H]2C[C@@H](C(=O)N3CCCCCC3)N(Cc3cc4ccccc4s3)C2)nn1,.,.,-27%,-29%,.,.
O=C(Nc1nnc([C@@H]2C[C@H](O)[C@@H](CO)O2)s1)c1cccc(C(F)(F)F)c1,-7%,.,9%,-1%,.,.
COc1ccc(-c2ccc3c(=O)cc(-c4ccsc4)oc3c2)cn1,23%,-18%,?,18µM*,?,.
CN(CC(=O)Nc1ccc(Cl)cc1)C(=O)c1cccc(S(=O)(=O)NCc2ccccc2)c1,-1%,8%,?,?,-6%,-4%
Cc1ccccc1-c1cnc(C(O)c2c(C)ccc3ccccc23)[nH]1 (stereo unspecified),-2%,.,?,?,.,.
Cc1ccc(C)c(NC(=O)CCc2nc(-c3ccc(C(C)(C)C)cc3)no2)c1,.,14%,16µM*,23µM*,-9%,4%
Cc1ccccc1N=C1NN=C(c2ccccc2F)CS1,-18%,1%,?,?,-2%,5%
O=C(/C=C/c1cccc(Br)c1)N1CCN(c2ccccn2)CC1,-3%,-3%,-4%,-3%,-5%,9%
COc1ccccc1Oc1nc(C)c(C(C)=O)cc1C#N,-1%,-15%,-24%,-2%,-3%,6%
C=CC(=O)NCCCc1cc(C(C)(C)C)c(O)c(C(C)(C)C)c1,-14%,-6%,?,?,14%,3%
COCCn1c(SCc2ccc(C(=O)OC)o2)nc2ccccc2c1=O,-10%,-7%,21µM*,?,-11%,4%
CCOC(=O)[C@]12CCC=C1N(Cc1ccc(Cl)cc1Cl)C(=O)[C@H](CC(=O)N1CCC(c3ccccc3)CC1)C2,-3%,.,18µM*,?,.,.
CCOc1cc(C2C(C(=O)OC)=C(C)NC3=C2C(=O)c2ccccc23)ccc1OC (stereo unspecified),.,5%,21µM*,?,-5%,16%
COc1cccc(-c2nc3c(C#N)c[nH]n3c2NC2CCCCC2)c1,.,8%,?,?,-10%,6%
CCOC(=O)c1cc(OCC)c2c(ccc3cc(OC)ccc32)n1,-7%,.,5.8µM*,?,.,.
CCOC(=O)[C@]12CCCC=C1N(CCc1ccc(OC)c(OC)c1)C(=O)[C@H](CC(=O)NCc1ccc(C)o1)C2,-4%,.,16µM*,13µM*,.,.
COc1ccc(C(=O)N2CCN(c3cccc(C)c3C)CC2)cc1S(=O)(=O)NC1CC1,-10%,-10%,23µM*,?,-3%,0%
CSc1ccccc1C(=O)C1CCCN(C(=O)c2ccc(N3CCOCC3)cc2)C1 (stereo unspecified),?,-5%,?,?,-1%,0%
CC1CCN(S(=O)(=O)c2ccc3c(c2)CCN3C(=O)C2CCC2)CC1,24µM*,-16%,?,?,1%,0%
SMILES,PLK1 PBD block,VDR inh,TDP1 cell noCPT,DT40 TDP1 CPT,GCN5L2 inh,TDP1 block
CCn1cc(/C=N/N=C2\CCC3C4CCc5cc(O)ccc5C4CC[C@]23C)c(C)n1 (stereo partly specified),0%,-13%,21µM*,16µM*,-4%,8%
COc1ccc(-c2csc(N3CCN(c4cc(C)nc5ccccc45)CC3)n2)cc1OC,-2%,5%,15µM*,15µM*,-12%,5%
COc1ccc2nc(N=Nc3ccc(N(C)C)cc3)sc2c1,-8%,-20%,?,16µM*,-10%,10%
COc1ccc(NC(=O)c2sc3ncnc(N4CCN(c5ccccn5)CC4)c3c2C)cc1Cl,-10%,-6%,5.8µM*,21µM*,-11%,2%
Cc1cc(Cl)nc(-n2nc(C)cc2C)n1,-6%,-12%,-16%,6%,-5%,7%
CC(C)C1C(=O)N(Cc2cn(CC3CCCCC3)nn2)CCS(=O)(=O)N1Cc1ccc(-c2cccc(CO)c2)cc1 (stereo unspecified),-2%,.,8.2µM*,18µM*,.,.
C=CC[C@@H](CC(=O)N(CCO)Cc1ccccc1)C(=O)N[C@H](COC(=O)[C@H](CC=C)CC(=O)OC(C)(C)C)Cc1c[nH]c2ccccc12,-1%,15%,16µM*,23µM*,-15%,4%
O=C(N/N=C/c1ccc([N+](=O)[O-])cc1)c1ccc2nc[nH]c2c1,?,-4%,?,11%,-3%,2%
Cc1ccc2c(c1)C(=O)C(=O)N2CCOc1ccccc1,-14%,79µM*,0.73µM*,0.58µM*,-6%,4%
COc1cc(Cl)c(NC(=O)C2CCN(S(=O)(=O)c3c(C)noc3/C=C/c3ccccc3F)CC2)c(OC)c1,.,17%,-2%,6%,-9%,3%
CSCCC(NC(=O)C1CCCC1)c1nnc2ccccn12 (stereo unspecified),3%,-16%,-2%,2%,2%,4%
COc1ccccc1NC(=O)CN1C(=O)C2(SCC(=O)N2c2ccc(C)c(C)c2)c2ccccc21 (stereo unspecified),.,1%,?,?,-11%,3%
COc1ccccc1CNC(=O)CSc1cc(=O)n(C)c2ccccc12,-15%,-4%,?,?,-3%,3%
CCCn1c2ccccc2c2cnn(CC(=O)N(C)c3ccc(F)cc3)c(=O)c21,.,1%,18µM*,18µM*,5%,2%
OCCNc1ncnc2c1ncn2[C@H]1CN(Cc2ccco2)C[C@@H](CO)O1,-7%,.,0%,16%,.,.
Cc1cc2c(cc1C)/C(=N/NC(=O)c1ccccn1)CCC2,4%,-3%,23µM*,?,-38%,-1%
Cc1nc(SCC(=O)O)c(C#N)c2c1CCCC2,?,-17%,-29%,?,-12%,10µM*

# Compound activity deposited in PubChem BioAssay by National Center for Advancing Translational Sciences (NCATS).
